Measurements from PubChem BioAssay (NCATS).
Records with an inconclusive call do not appear. Entries that show only a call come without a potency. The source made the active and inactive calls. The call rests on the fitted dose curve; in most records, active means well fitted inhibition curve with a large enough effect; inconclusive means small, poorly fitted or top-dose-only effect; inactive means flat fitted curve, though single readings scatter.

test system: CRL-7250; assay: qHTS assay to identify novel small-molecules to repurpose for Merkel cell carcinoma treatment (AID 1296009); settings: MCC and control cell lines, CellTiter-Glo viability, 72 h; series mostly up to 92 µM; further: nearly all actives have a fitted effect of over 60% in size
In short: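 72 hr, 37 degree celsius; NPC 8-pt / MIPE 11-pt dose response; compound pinned in DMSO; CellTiter-Glo, 10 min RT, luminescence; normalized to no-cell and DMSO controls.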

Q: Which Potency does the source give for CC1=CC(=O)CC(C)(CO[C@@H]2O[C@H](CO)[C@@H](O)[C@H](O)[C@H]2O)C1(O)/C=C/C(C)=C/C(=O)O (stereo not given in full) here?
A: inactive

Q: How did the Potency turn out when CC1CC(=O)C2=C(O1)OC1(C)CCC3C(C)(C)C4OC4C(=O)C3(C)C1C2 (stereo not given) was run?
A: inactive

Q: C[C@@H]1O[C@@H](O[C@@H]2[C@@H](O)[C@H](O[C@H]3CC[C@@]4(C)C(CC[C@]5(C)C4CC=C4[C@@H]6CC(C)(C)CC[C@]6(C(=O)O[C@@H]6O[C@H](CO)[C@@H](O)[C@H](O)[C@H]6O)CC[C@]45C)C3(C)C)O[C@H](C(=O)O)[C@H]2O)[C@H](O)[C@H](O)[C@H]1O (stereo not given in full) was tested. Which outcome did it give?
A: inactive [at 9.27 µM]

Q: With CCC(C)/C=C(C)/C=C/C1=CC2=C(Cl)C(=O)C(C)(OC(C)=O)C(=O)C2=CN1CCCC(=O)O (stereo not given) as the molecule, how does the Potency read?
A: inactive

Q: CC(C)C(C(=O)N(C)C(C)C(N)=O)N(C)C(=O)C1CCCN1C(=O)/C=C/C=C/C(O)C(C)O (stereo not given) was tested. Which Potency did it give?
A: inactive

Q: With O=C1CC(c2ccc([N+](=O)[O-])cc2)=NN1c1ccccc1 as the molecule, how does the Potency read?
A: inactive

Q: With COc1cc(OC)cc(C(=O)Nc2ccc(Cl)c(-c3nc4ccc(N(C)C)cc4[nH]3)c2)c1 as the molecule, how does the Potency read?
A: inactive

Q: For COc1cccc(-n2nc(C(=O)O)cc2-c2ccc(C3CCCCC3)c(Cl)c2)c1, which Potency is on record?
A: inactive

Q: For CC1=C2C(=O)C=C(CO[C@@H]3O[C@H](CO)[C@@H](O)[C@H](O)[C@H]3O)[C@@H]2[C@H]2OC(=O)[C@H](C)[C@@H]2[C@@H](O)C1, which Potency is on record?
A: inactive

Q: How did the outcome turn out when C/C=C(\C)C(=O)OC[C@H]1O[C@@H](O[C@H]2[C@@H](O[C@H]3O[C@H](CO)[C@@H](O)[C@H](O)[C@H]3O[C@@H]3O[C@H](CO)[C@@H](O)[C@H](O)[C@H]3O)O[C@H](COC(=O)/C(C)=C/C)[C@@H](O)[C@@H]2O)[C@H](O)[C@@H](O)[C@@H]1O was run?
A: inactive [at 9.27 µM]

Q: Which Potency does the source give for C[C@H](NC(c1cccc(C[P+](=O)O)c1)[C@H](C)O)c1ccc(Cl)c(Cl)c1 (stereo not given in full) here?
A: inactive

Q: With C[C@@H]1CC[C@@]23CC[C@]4(C)[C@@](C=CC5[C@@]6(C)CC[C@H](O)C(C)(C)C6CC[C@]54C)(OC2=O)C3[C@H]1C (stereo not given in full) as the molecule, how does the Potency read?
A: inactive

Q: Which Potency does the source give for Cn1c(=O)c2nc(/C=C/c3cccc(Cl)c3)n(C)c2n(C)c1=O here?
A: inactive

Q: Which Potency does the source give for Cc1cc(Nc2nc(NC(C)c3ncc(F)cn3)ncc2Cl)n[nH]1 (stereo not given) here?
A: inactive

Q: With C=C1CCC2C(C)(C(=O)O)CCCC2(C)C1CCC1=CCOC1=O (stereo not given) as the molecule, how does the Potency read?
A: inactive

Q: How did the Potency turn out when COC(=O)C1=COC(OC2OC(CO)C(O)C(O)C2O)C2C(C)CC(=O)C12O (stereo not given) was run?
A: inactive

Q: For Cc1ccc(Sc2cncc3sc(C(N)=O)cc23)cc1, which Potency is on record?
A: inactive

Q: How did the outcome turn out when COC1CC(O[C@H]2CC[C@@]3(C)C(=CC[C@]4(O)C3[C@H](OC(C)=O)[C@@H](OC(=O)c3ccccc3)[C@]3(C)[C@@H](C(C)=O)CC[C@@]34O)C2)OC(C)C1OC1CC(OC)C(OC2CC(OC)C(OC3OC(C)C(OC4OC(CO)C(O)C(O)C4O)C(OC)C3O)C(C)O2)C(C)O1 (stereo not given in full) was run?
A: inactive [at 9.27 µM]

Q: C=C1CCC2C(C)(C)CC(=O)CC2(C)C1CCC(C)CCOC(C)=O (stereo not given) was tested. Which Potency did it give?
A: inactive

Q: How did the Potency turn out when COc1cc(O)cc(C)c1C(=O)O[C@H]1[C@@H](OC(C)=O)[C@H](n2ccc(=O)[nH]c2=O)O[C@@H]1CO was run?
A: inactive

Q: CC(C)C(CO)Nc1nc(Nc2ccc(C(=O)O)c(Cl)c2)c2ncn(C(C)C)c2n1 (stereo not given) was tested. Which Potency did it give?
A: inactive

Q: Which Potency does the source give for CC(O)C(C)n1ncn(-c2ccc(N3CCN(c4ccc(OCC5COC(Cn6cncn6)(c6ccc(Cl)cc6Cl)O5)cc4)CC3)cc2)c1=O (stereo not given) here?
A: inactive

Q: CC(C)c1ccc(NC(=O)Cn2cnc3c2c(=O)n(C)c(=O)n3C)cc1 was tested. Which Potency did it give?
A: inactive

Q: How did the Potency turn out when N#CCc1ccc(O)cc1O[C@@H]1O[C@H](CO)[C@@H](O)[C@H](O)[C@H]1O was run?
A: inactive

Q: How did the Potency turn out when CC(=O)/C=C/C1(O)C(C)CC(O[C@@H]2O[C@H](CO)[C@@H](O)[C@H](O)[C@H]2O)CC1(C)C (stereo not given in full) was run?
A: inactive

Q: How did the Potency turn out when CN(C)CCn1cc(S(=O)(=O)c2cccc(F)c2)c2cccnc21 was run?
A: inactive

Q: Which Potency does the source give for COc1cc(/C=C/C(=O)O[C@H]2[C@H](O)[C@@H](CO)O[C@@]2(CO)O[C@H]2O[C@H](COC(=O)c3ccc(O)cc3)[C@@H](O)[C@H](O)[C@H]2O)cc(OC)c1OC here?
A: inactive

Q: Which Potency does the source give for C=C(CO)C(=O)O[C@H]1C[C@@]23O[C@@H]2CC/C(=C/[C@H]2OC(=O)C(=C)[C@H]12)CO[C@H]3O here?
A: inactive

Q: For CCn1nnnc1NCc1ccc(C(C)C)cc1, which Potency is on record?
A: inactive

Q: Which Potency does the source give for CC12CC34C=CC(=O)C(C)(CCC(=O)O)C3C(CC1C4)O2 (stereo not given) here?
A: inactive
